Assay results from the supplement of paper PMC10646978.
± gives the standard deviation.

Assays:
Settings in all cases: modulator concentration 10 µM
[1] = test system: RAW-Dual (murine macrophage reporter line); assay: NF-kB reporter (SEAP) activity fold change vs agonist alone; higher = enhanced NF-kB activity
Procedure, shortened: (§1)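 RAW-Dual murine macrophage reporter cells were seeded at 50 000 per well in 384-well plates and pre-incubated 1 hour at 37 °C with compound pin-transferred to 10 μM final. After 1 hour, a PRR agonist was added and cells incubated overnight. Supernatant NF-κB (SEAP, QUANTI-Blue, 620 nm absorbance) and IRF (Lucia luciferase, QUANTI-Luc, luminescence) signals were divided by the mean agonist-only control on the same plate to give fold change. Two replicate plates were averaged, with errors by propagation.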

[2] = test system: RAW-Dual (murine macrophage reporter line); assay: IRF reporter (Lucia luciferase) activity fold change vs agonist alone; higher = enhanced IRF activity
Procedure, shortened: as §1

[3] = test system: RAW-Dual (murine macrophage reporter line); assay: viability score (confluency relative to resting cells, overnight) (fraction); higher = more viable, active = viable (0.7 or more)
Procedure, shortened: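 RAW-Dual macrophages in 384-well plates were incubated overnight with compound, final concentration 10 μM. Confluency images from IncuCyte were processed in IncuCyte software into two masks covering all imaged wells. The viability score is each well's confluency relative to resting cells, and a compound met the cutoff when both masks exceeded 70% of resting cells.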

[4] = agonist: CpG ODN 1826 0.5 ug/mL

Compound COc1cc(CNCCc2ccc(OC)c(OC)c2)cc(OC)c1 has an NF-kB reporter [1, 4] of 0.973 ± 0.078, an NF-kB reporter ([1]; agonist: LPS 0.1 ug/mL) of 0.959 ± 0.14 and an NF-kB reporter ([1]; agonist: MPLA […]) of 0.989 ± 0.093. For the same compound, the IRF reporter ([2]; agonist: 3'3'-cGAMP 10 ug/mL) was 1.02 ± 0.032, the IRF reporter ([2]; agonist: LPS 0.1 ug/mL) was 1.22 ± 0.13 and the IRF reporter ([2]; agonist: MPLA […]) was 1.45 ± 0.18. For the same compound, the viability score [3] was 1.02 (active).
COc1ccc(CN2CCNCC2)c(OC)c1OC.Cl.Cl gave an NF-kB reporter [1, 4] of 1.26 ± 0.18, an NF-kB reporter ([1]; agonist: LPS 0.1 ug/mL) of 1.06 ± 0.16 and an NF-kB reporter ([1]; agonist: MPLA […]) of 1.45 ± 0.53. The IRF reporter ([2]; agonist: 3'3'-cGAMP 10 ug/mL) was 0.921 ± 0.042, the IRF reporter ([2]; agonist: LPS 0.1 ug/mL) was 1.29 ± 0.28 and the IRF reporter ([2]; agonist: MPLA […]) was 1.27 ± 0.13. The viability score [3] was 0.989 (active).
CC12CCC3C(CCC4CC(O)CCC43C)C1CCC2=O (stereo unspecified) gave an NF-kB reporter [1, 4] of 0.888 ± 0.066, an NF-kB reporter ([1]; agonist: LPS 0.1 ug/mL) of 1.04 ± 0.051 and an NF-kB reporter ([1]; agonist: MPLA […]) of 0.98 ± 0.021. For the same compound, the IRF reporter ([2]; agonist: 3'3'-cGAMP 10 ug/mL) was 0.949 ± 0.1, the IRF reporter ([2]; agonist: LPS 0.1 ug/mL) was 0.985 ± 0.033 and the IRF reporter ([2]; agonist: MPLA […]) was 0.972 ± 0.11. For the same compound, the viability score [3] was 1.01 (active).
CCC1(c2cccc(O)c2)CCCCN(C)C1.Cl (stereo unspecified) gave an NF-kB reporter [1, 4] of 0.894 ± 0.13, an NF-kB reporter ([1]; agonist: LPS 0.1 ug/mL) of 0.99 ± 0.054 and an NF-kB reporter ([1]; agonist: MPLA […]) of 1 ± 0.047. The IRF reporter ([2]; agonist: 3'3'-cGAMP 10 ug/mL) was 1.08 ± 0.088, the IRF reporter ([2]; agonist: LPS 0.1 ug/mL) was 0.963 ± 0.043 and the IRF reporter ([2]; agonist: MPLA […]) was 0.948 ± 0.21. The viability score [3] was 1.01 (active).
For CCCC(=O)c1ccc(N2CCN(C)CC2)c(F)c1, the NF-kB reporter [1, 4] was 0.956 ± 0.097, the NF-kB reporter ([1]; agonist: LPS 0.1 ug/mL) was 0.876 ± 0.1 and the NF-kB reporter ([1]; agonist: MPLA […]) was 0.906 ± 0.088. For the same compound, the IRF reporter ([2]; agonist: 3'3'-cGAMP 10 ug/mL) was 1.02 ± 0.056, the IRF reporter ([2]; agonist: LPS 0.1 ug/mL) was 1.22 ± 0.17 and the IRF reporter ([2]; agonist: MPLA […]) was 1.27 ± 0.24. For the same compound, the viability score [3] was 1.03 (active).
CC(=O)OC1CCC2(C)C(=CCC3C4CCC(=O)C4(C)CCC32)C1 (stereo unspecified) was tested, and the NF-kB reporter [1, 4] was 0.92 ± 0.084, the NF-kB reporter ([1]; agonist: LPS 0.1 ug/mL) was 0.901 ± 0.076 and the NF-kB reporter ([1]; agonist: MPLA […]) was 0.863 ± 0.092. It also gave an IRF reporter ([2]; agonist: 3'3'-cGAMP 10 ug/mL) of 0.969 ± 0.031, an IRF reporter ([2]; agonist: LPS 0.1 ug/mL) of 1.08 ± 0.095 and an IRF reporter ([2]; agonist: MPLA […]) of 1.15 ± 0.13. For the same compound, the viability score [3] was 1 (active).
COC(=O)c1ccc(N2C(=O)NC(=O)C(=Cc3ccc(OCc4ccccc4F)cc3)C2=O)cc1 was tested, and the NF-kB reporter [1, 4] was 1.06 ± 0.11, the NF-kB reporter ([1]; agonist: LPS 0.1 ug/mL) was 1.04 ± 0.057 and the NF-kB reporter ([1]; agonist: MPLA […]) was 0.88 ± 0.056. It also gave an IRF reporter ([2]; agonist: 3'3'-cGAMP 10 ug/mL) of 0.942 ± 0.043, an IRF reporter ([2]; agonist: LPS 0.1 ug/mL) of 1.25 ± 0.24 and an IRF reporter ([2]; agonist: MPLA […]) of 1.08 ± 0.25. The viability score [3] was 1 (active).
In the case of COc1ccc(N2C(=O)C(=Cc3ccc(OCc4ccc(F)cc4)c(OC)c3)C(=O)NC2=S)cc1, the NF-kB reporter [1, 4] is reported as 1.08 ± 0.11, the NF-kB reporter ([1]; agonist: LPS 0.1 ug/mL) is reported as 1.04 ± 0.085 and the NF-kB reporter ([1]; agonist: MPLA […]) is reported as 0.932 ± 0.057. For the same compound, the IRF reporter ([2]; agonist: 3'3'-cGAMP 10 ug/mL) was 0.919 ± 0.042, the IRF reporter ([2]; agonist: LPS 0.1 ug/mL) was 1.02 ± 0.062 and the IRF reporter ([2]; agonist: MPLA […]) was 1.05 ± 0.13. The viability score [3] was 1.01 (active).
Compound CN(C)CCC(=O)c1ccccc1 has an NF-kB reporter [1, 4] of 0.736 ± 0.06, an NF-kB reporter ([1]; agonist: LPS 0.1 ug/mL) of 0.28 ± 0.032 and an NF-kB reporter ([1]; agonist: MPLA […]) of 0.33 ± 0.018. For the same compound, the IRF reporter ([2]; agonist: 3'3'-cGAMP 10 ug/mL) was 0.155 ± 0.054, the IRF reporter ([2]; agonist: LPS 0.1 ug/mL) was 0.134 ± 0.0059 and the IRF reporter ([2]; agonist: MPLA […]) was 0.09 ± 0.0096. For the same compound, the viability score [3] was 0.463 (inactive).
COc1cc(OC)c(OC)cc1C=O gave an NF-kB reporter [1, 4] of 1.08 ± 0.3, an NF-kB reporter ([1]; agonist: LPS 0.1 ug/mL) of 1.04 ± 0.082 and an NF-kB reporter ([1]; agonist: MPLA […]) of 1.02 ± 0.067. The IRF reporter ([2]; agonist: 3'3'-cGAMP 10 ug/mL) was 0.794 ± 0.027, the IRF reporter ([2]; agonist: LPS 0.1 ug/mL) was 1.02 ± 0.11 and the IRF reporter ([2]; agonist: MPLA […]) was 0.99 ± 0.22. For the same compound, the viability score [3] was 0.992 (active).
Work on CN1C(=O)NC(=O)C(=Cc2ccc([N+](=O)[O-])o2)C1=O yielded an NF-kB reporter [1, 4] of 0.875 ± 0.069, an NF-kB reporter ([1]; agonist: LPS 0.1 ug/mL) of 1.06 ± 0.083 and an NF-kB reporter ([1]; agonist: MPLA […]) of 1 ± 0.12. For the same compound, the IRF reporter ([2]; agonist: 3'3'-cGAMP 10 ug/mL) was 0.92 ± 0.066, the IRF reporter ([2]; agonist: LPS 0.1 ug/mL) was 1.24 ± 0.14 and the IRF reporter ([2]; agonist: MPLA […]) was 0.961 ± 0.061. For the same compound, the viability score [3] was 1.02 (active).
In the case of CC12CCC3C(CCC4CC(Cl)CCC43C)C1CCC2=O (stereo unspecified), the NF-kB reporter [1, 4] is reported as 0.925 ± 0.074, the NF-kB reporter ([1]; agonist: LPS 0.1 ug/mL) is reported as 0.921 ± 0.077 and the NF-kB reporter ([1]; agonist: MPLA […]) is reported as 0.906 ± 0.094. For the same compound, the IRF reporter ([2]; agonist: 3'3'-cGAMP 10 ug/mL) was 0.961 ± 0.11, the IRF reporter ([2]; agonist: LPS 0.1 ug/mL) was 0.953 ± 0.11 and the IRF reporter ([2]; agonist: MPLA […]) was 0.955 ± 0.16. For the same compound, the viability score [3] was 1.05 (active).
CN1Cc2c(ccc3c2OCO3)C2C(O)Cc3cc4c(cc3C21)OCO4 (stereo unspecified) showed an NF-kB reporter [1, 4] of 1.75 ± 0.13, an NF-kB reporter ([1]; agonist: LPS 0.1 ug/mL) of 1.49 ± 0.12 and an NF-kB reporter ([1]; agonist: MPLA […]) of 1.79 ± 0.19. It also gave an IRF reporter ([2]; agonist: 3'3'-cGAMP 10 ug/mL) of 0.269 ± 0.012, an IRF reporter ([2]; agonist: LPS 0.1 ug/mL) of 1.64 ± 0.22 and an IRF reporter ([2]; agonist: MPLA […]) of 2 ± 0.38. The viability score [3] was 0.883 (active).
